# Rows were chosen to be rich in hits. Some 1.4% of all compounds tested hit in one or more screens of this group.
# CASP6 VEID inh: human caspase-6 inhibitors, primary screen, biochemical, VEID-R110 fluorescence, single point, set 2; P55212; purified caspase-6, Z-VEID-R110 cleavage fluorescence; inhibition, % at 12.5 µM; actives 0.53% (n = 350,000);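 active = mean inhibition across replicates at least about 35%, with every replicate also reaching that limit, limit read from the data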;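 also: 0% = median of neutral control wells and 100% = no fluorescence left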
# LEDGF integ inh: blockers of LEDGF/p75-dependent integrase strand transfer – biochemical, TR-FRET, high throughput, primary screen. actives 0.64% (n = 370,000). inhibition, % at 3.7 µM. AID 743269, 2014. HIV-1 integrase (with human LEDGF/p75). TR-FRET IN-LEDGF/p75 DNA integration, Eu/Cy5;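 active = inhibition above the screen-wide mean plus 3 SD, cut at about 13% in these data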;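 also: signal is the Cy5 over europium emission ratio at 671 and 618 nm; 0% = plate median of compound wells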
# UHRF1 MBD2 ctr: UHRF1 methylated DNA binding inhibitors, primary screen, counter-screen for MBD2 inhibitor project, biochemical, TR-FRET, human UHRF1, single concentration; inhibition, % at 4.4 µM; UHRF1 binding to methylated oligo; E3 ubiquitin-protein ligase UHRF1 (Homo sapiens), Q96T88; actives 0.75% (n = 370,000); in the data active = inhibition above about 21%;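 also: UHRF1 SRA domain binding a hemimethylated CpG hairpin DNA probe; 0% = median of test compound wells and 100% = reference inhibitor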
# Target sequence (Q96T88 whole entry, looked up, the tested form may be a part): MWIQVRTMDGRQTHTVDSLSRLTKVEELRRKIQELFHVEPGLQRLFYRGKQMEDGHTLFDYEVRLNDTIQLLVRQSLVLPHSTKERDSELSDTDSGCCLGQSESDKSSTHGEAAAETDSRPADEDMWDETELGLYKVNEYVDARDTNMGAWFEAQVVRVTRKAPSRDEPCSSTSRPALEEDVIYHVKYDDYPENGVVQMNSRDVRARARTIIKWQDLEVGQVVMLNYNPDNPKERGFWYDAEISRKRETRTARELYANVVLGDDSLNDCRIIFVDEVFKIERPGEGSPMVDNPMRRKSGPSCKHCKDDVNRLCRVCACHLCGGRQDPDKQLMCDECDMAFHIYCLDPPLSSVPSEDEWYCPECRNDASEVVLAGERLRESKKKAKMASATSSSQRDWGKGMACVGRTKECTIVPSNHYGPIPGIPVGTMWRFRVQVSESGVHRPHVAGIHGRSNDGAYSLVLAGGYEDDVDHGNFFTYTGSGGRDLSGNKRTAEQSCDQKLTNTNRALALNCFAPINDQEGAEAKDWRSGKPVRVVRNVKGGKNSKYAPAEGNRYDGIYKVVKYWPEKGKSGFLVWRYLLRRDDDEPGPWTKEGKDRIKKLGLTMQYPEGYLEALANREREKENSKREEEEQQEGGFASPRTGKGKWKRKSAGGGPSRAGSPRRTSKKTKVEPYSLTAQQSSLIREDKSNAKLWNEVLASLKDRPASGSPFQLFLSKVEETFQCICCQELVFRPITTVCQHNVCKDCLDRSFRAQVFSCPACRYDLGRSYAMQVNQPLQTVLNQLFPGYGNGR
# MBD2 inh: inhibitors of MBD2 binding to methylated DNA, primary screen, biochemical, TR-FRET, DNA-binding domain, human. AID 686964, 2013. MBD2 binding to methylated oligonucleotide. Methyl-CpG-binding domain protein 2 (Homo sapiens), Q9UBB5. inhibition, % at 4.4 µM. actives 0.31% (n = 370,000); in the data active = inhibition above about 13%
# Active calls of the source: *; · = not tested or not shown; ! = not confirmed by another sample.
SMILES,CASP6 VEID inh,LEDGF integ inh,UHRF1 MBD2 ctr,MBD2 inh
C[C@H](CO)N1C[C@H](C)[C@@H](CN(C)S(=O)(=O)c2ccc(Cl)cc2)Oc2ccc(NC(=O)Cc3ccccc3)cc2CC1=O,-1.4,·,·,·
COCCN(C(=O)COC(=O)/C=C/c1ccco1)c1c(N)n(Cc2ccccc2)c(=O)[nH]c1=O,43.2*,1.0,2.5,-0.4
CC1CN(C)C(C)C/C1=N\Oc1ccc([N+](=O)[O-])cc1 (configuration not stated),-2.3,-1.6,-1.3,-2.9
COC(=O)c1ccc(-c2ccc(C(c3c(C)[nH][nH]c3=O)c3c(C)[nH][nH]c3=O)o2)cc1,39.9*,10.4,17.1,2.0
CCCc1nc2c3ccccc3ccn2c1Cc1cccc(Cl)c1,4.8,-2.0,24.4*,11.3
Cc1cc(C(=O)N/N=C/c2sccc2C)no1,·,-0.1,22.7*,2.2
COCCCNC(=O)/C(C#N)=C/c1c(N2CCN(C)CC2)nc2c(C)cccn2c1=O,-6.6,2.2,52.4*,-6.8
CCNC(=O)Nc1ccc2c(c1)C(=O)N(C)[C@H]1CC[C@H](CC(=O)Nc3ccc(C)cc3)O[C@@H]1CO2,-5.6,·,·,·
COC(=O)[C@H](Cc1c[nH]c2ccccc12)NC(=O)Cc1c[nH]c2ccccc12,5.0,1.1,-2.6,-1.5
Cn1nc(CC(=O)Nc2ncc(Br)s2)c2ccccc2c1=O,·,-1.3,21.6*,7.0
CCOC(=O)c1c(N)sc(C(O)(C(F)(F)F)C(F)(F)F)c1-c1ccc(OC)cc1OC,2.2,-4.7,24.6*,-2.5
O=C(CBr)c1ccc([N+](=O)[O-])c(CS(=O)(=O)c2ccc(Cl)cc2)c1,1.5,-2.6,70.4*,-6.7
COc1ccc2c3c([nH]c2c1)[C@H](CO)N(C(=O)CN(C)C)CC31CN(CC2CC2)C1,-30.9,·,·,·
O=C(C[C@H]1CC[C@@H](NS(=O)(=O)c2ccc(F)cc2)[C@@H](CO)O1)NCc1ccc(Cl)c(Cl)c1,-0.6,·,·,·
O=C(O)c1cccc(NC(=O)c2cn(-c3ccccc3)nc2-c2ccc([N+](=O)[O-])cc2)c1,3.8,7.2,0.2,-4.5
N#Cc1nc(-c2ccc(F)cc2)oc1NCc1ccco1,2.2,6.7,1.2,2.7
CCCCc1nc(SCC(=O)Nc2nnc(CCCC)s2)n[nH]1,4.2,-1.7,0.8,4.5
C[C@H]1CN([C@@H](C)CO)C(=O)c2cccc(NC(=O)Nc3cccc4ccccc34)c2O[C@H]1CN(C)Cc1ccc(C(F)(F)F)cc1,-1.6,·,·,·
c1ccc2c(-c3c[nH]c4ccccc34)c3ccccc3nc2c1,·,-2.1,-1.9,1.3
Cc1ccc(OCC(=O)NNC(=O)CCC(=O)Nc2ccc(C)cc2C)cc1,·,-2.5,-2.1,5.2
O=C(CCN=C1NS(=O)(=O)c2ccccc21)OCC(=O)c1ccccc1,0.9,1.0,31.6*,0.2
O=C(Nc1ccc(C(=O)O)cc1)/C(=C\c1ccco1)NC(=O)c1ccccc1,-1.0,6.3,0.6,1.8
C[C@@H]1CN([C@H](C)CO)S(=O)(=O)c2ccc(-c3cccnc3)cc2O[C@H]1CN(C)Cc1ccncc1,2.9,·,·,·
COCc1ccc(C(=O)Nc2ccc(C(=O)O)cc2)o1,8.2,3.9,4.8,-3.6
O=C(Nc1ccccc1F)c1coc(=O)c(Br)c1,74.0*,1.8,1.7,1.3
SMILES,CASP6 VEID inh,LEDGF integ inh,UHRF1 MBD2 ctr,MBD2 inh
Cc1ccc(NC(=S)N(CCCN2CCN(C)CC2)Cc2cccs2)cc1C,-6.2,-3.3,-2.0,-1.4
O=C(O)/C(=C\c1cccc(O)c1)c1ccc(S(=O)(=O)N2CCCC2)s1,57.9*,1.5,0.5,0.5
COc1ccc(S(=O)(=O)Nc2ccc(O)c(Sc3ncn[nH]3)c2)cc1,·,-2.7,1.0,1.6
COc1cccc(C#Cc2cnc3c(c2)C(=O)N([C@@H](C)CO)C[C@H](C)[C@H](CN(C)C(=O)C2CCC2)O3)c1,-0.8,-9.8,21.8*,9.5
C[C@@H]1CN([C@H](C)CO)C(=O)c2cc(NS(C)(=O)=O)ccc2O[C@@H](C)CCCCO[C@@H]1CN(C)Cc1ccccc1,-0.6,·,·,·
C[C@@H]1CN([C@@H](C)CO)C(=O)c2cc(NC(=O)C3CC3)ccc2O[C@H]1CN(C)Cc1ccc(Oc2ccccc2)cc1,-1.4,·,·,·
COC(=O)C1=NNC2C(=O)N(C3CCCCC3)C(=O)C12 (configuration not stated),-5.1,-1.0,25.8*,10.6
CCOC(=O)c1ccccc1OC(=O)CS(=O)c1ccccc1[N+](=O)[O-] (configuration not stated),-0.3,-1.3,2.8,-1.6
COc1cc([N+](=O)[O-])c(OC)cc1Nc1ccccc1C(=O)O,29.2,-1.8,15.6,-8.8
COc1ccc(CN(C)C[C@@H]2OCCCC[C@H](C)Oc3ccc(NC(=O)Nc4ccc(F)cc4)cc3C(=O)N([C@@H](C)CO)C[C@H]2C)cc1,0.5,·,·,·
CSCCC(NS(=O)(=O)c1ccccc1F)C(=O)NCC(C)(C)N1CCOCC1 (configuration not stated),54.4*,-2.7,2.3,1.5
O=C(COC(=O)c1ccc([N+](=O)[O-])s1)NC(=O)NCc1ccccc1,43.7*,0.3,-0.4,-1.0
O=C(NCC[C@@H]1CC[C@@H](NC(=O)C2CCCC2)[C@@H](CO)O1)c1cc(Cl)cc(Cl)c1,0.8,·,·,·
O=C1CS/C(=N\N=C\c2ccccc2Cl)N1CC1CC1,0.8,0.8,24.7*,10.9
CCNC(=O)c1cc2c(c(-c3cccc(-c4cccc(F)c4)c3)n1)[C@H](CCO)N([S@@](=O)C(C)(C)C)C2,0.1,·,·,·
CCN(CC)CCNc1ncnc2c1sc1nc(N3CCOCC3)c3c(c12)CCCC3,-2.3,-0.1,14.8,7.0
COc1ccc(S(N)(=O)=O)cc1C(N)=O,8.0,-3.6,21.5*,10.1
O=C(NCCNCc1ccccc1)c1ccco1,63.5*,11.3,8.8,-5.0
OCC[C@@H]1C[C@H](O)[C@@H](O)[C@@]2(OCc3cc(C(F)(F)F)ccc32)O1,-1.5,8.4,21.5*,5.4
C[C@@H]1CN([C@@H](C)CO)C(=O)c2ccccc2-c2ccccc2CO[C@@H]1CN(C)Cc1ccc2c(c1)OCCN2C,4.2,·,·,·
CCCN(C)C1CN(Cc2cn(Cc3cc(C)cc(C)c3)nn2)S(=O)(=O)C1 (configuration not stated),-1.5,-2.4,22.3*,7.4
CN1C(=O)c2cc(NC(=O)c3ccc(F)cc3)ccc2OC[C@@H]2O[C@H](CC(=O)N3CCOCC3)CC[C@H]21,0.4,·,·,·
CCN1CCN(Cc2ccc(NC(=O)c3ccc(C)c(NC(=O)N4CCNC4=O)c3)cc2C(F)(F)F)CC1,-0.6,1.2,22.6*!,10.6
CCOC(=O)N1CCN(C(=O)CN(C)S(=O)(=O)c2ccc3c(c2)c(=O)n(C)c(=O)n3C)CC1,42.0*,6.3,-1.1,-1.2

# High-throughput results (PubChem)
